PubChem BioAssay (NCATS)
Values joined by “and” are separate entries in the source; they are usually repeats but may differ in a detail not shown here. Equal entries are not always repeated. Results filed as inconclusive are left out. Some structures have more than one record in an assay (separate samples or runs), and their calls can disagree. Active and inactive are the calls of the source. Unless noted, calls follow the shape of the dose curve; as a rule, active = well fitted curve in the direction sought with a large enough effect; inconclusive = small, poorly fitted or top-dose-only effect, or another doubt; inactive = no such curve, though single readings can be large; an effect the other way counts as inactive or inconclusive.

How the values were obtained:
PA-1 = experiment: Primary qHTS to identify gynecologic anti-cancer compounds using libraries of approved drugs and bioactive compounds (AID 1345084); conditions: Gynecologic cancer cell panel viability, ATPlite luminescence, 48 h; series mostly up to 57.5 µM; also: nearly all actives have a fitted effect of over 55% in size; also: potency is read from the fitted curve at half-maximal effect; as to activity change, negative = cytotoxicity: % is scaled to controls: 0 for no effect and ±100 for the full control effect
In short: (§1)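 Five-concentration response, 48 h; readout is ATP-driven luciferase luminescence.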

SKOV3 = experiment: as above; conditions: Gynecologic cancer cell panel viability, ATPlite luminescence, 48 h; series mostly up to 57.5 µM
In short: as §1

Tov-21-G = experiment: as above; conditions: Gynecologic cancer cell panel viability, ATPlite luminescence, 48 h; series mostly up to 57.5 µM
In short: as §1

Tov112D = experiment: as above; conditions: Gynecologic cancer cell panel viability, ATPlite luminescence, 48 h; series mostly up to 57.5 µM
In short: as §1

[1] = Drug repurposing screens with cells derived from glioblastoma tumor samples (AID 1345199); conditions: GBM patient neurospheres viability, ATP luminescence, 48 h; also: nearly all actives have a fitted effect of over 40% in size; also: potency is read from the fitted curve at half-maximal effect; as to activity, negative = cell killing: % is scaled to controls: 0 for no effect and ±100 for the full control effect
In short: (§2)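 Four patient lines of CD133+ GBM neurospheres were screened at several concentrations; hits were retested in those lines plus three slower-growing GBM lines, using 48-hour treatment and ATP-based viability.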

astro = experiment: as above; conditions: viability, ATP luminescence, 48 h; series mostly up to 45.9 µM
In short: as §2

[2] = target: Nuclear receptor subfamily 1 group I member 2 (Rattus norvegicus) (UniProt Q9R1A7); experiment: qHTS assay for small molecule activators of the rat pregnane X receptor (rPXR) signaling pathway (AID 651751; call rule not given here; also: 0% is about no effect); conditions: rPXR reporter cells, luciferase (One-Glo), 24 h
[3] = qHTS assay for small molecule activators of the human pregnane X receptor (PXR) signaling pathway (AID 720659; call rule not given here; also: 0% is about no effect)
[4] = at 45.9 µM (top of the series), tumour line B
[5] = at 45.9 µM (top of the series), tumour line D
[6] = at 46 µM (top of the series), tumour line A
[7] = at 46.1 µM (top of the series), tumour line C
[8] = at 20 µM (top of the series), tumour line C
[9] = at 21.2 µM (top of the series), tumour line B
[10] = at 21.2 µM (top of the series), tumour line D
[11] = at 21.3 µM (top of the series), tumour line A

Chain of Nuclear receptor subfamily 1 group I member 2 (Rattus norvegicus) (Q9R1A7 whole entry, looked up): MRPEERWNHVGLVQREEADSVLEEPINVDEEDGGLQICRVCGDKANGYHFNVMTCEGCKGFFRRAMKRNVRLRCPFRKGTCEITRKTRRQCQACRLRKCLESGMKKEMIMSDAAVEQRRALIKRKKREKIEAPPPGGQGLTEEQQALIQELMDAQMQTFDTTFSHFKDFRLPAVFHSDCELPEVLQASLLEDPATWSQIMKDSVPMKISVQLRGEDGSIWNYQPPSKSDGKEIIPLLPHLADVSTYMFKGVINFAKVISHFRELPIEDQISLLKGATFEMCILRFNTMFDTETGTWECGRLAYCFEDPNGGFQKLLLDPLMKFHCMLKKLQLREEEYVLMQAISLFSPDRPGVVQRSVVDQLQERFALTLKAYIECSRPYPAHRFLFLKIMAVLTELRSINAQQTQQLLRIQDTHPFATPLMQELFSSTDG

CCOc1ccc(NC(=O)CC(C)O)cc1 (stereo unspecified)
inactive: Potency (PA-1) | Potency (SKOV3) | Potency (Tov-21-G) | Potency (Tov112D) | activity, negative = cell killing [1, 4] -5.84% | activity, negative = cell killing [1, 5] -16.9% | activity, negative = cell killing [1, 6] -20.2% | activity, negative = cell killing [1, 7] -0.587% | Potency (astro)

CCCCc1nc(Cl)c(CO)n1Cc1ccc(-c2ccccc2-c2nn[nH]n2)cc1
inactive: Potency (PA-1) | Potency (SKOV3) | Potency (Tov-21-G) | Potency (Tov112D) | activity, negative = cell killing [1, 4] -2.59% | activity, negative = cell killing [1, 5] -10.9% | activity, negative = cell killing [1, 7] -14.8% | Potency (astro)

Nc1ccc(C(=O)O)cc1
inactive: Potency (PA-1) | Potency (SKOV3) | Potency (Tov-21-G) | Potency (Tov112D) | activity, negative = cell killing [1, 4] -6.59% | activity, negative = cell killing [1, 5] -1.8% | activity, negative = cell killing [1, 6] -31.3% | activity, negative = cell killing [1, 7] -10.3% | Potency (astro) | max response [2] -6.06% | outcome [3]

C[C@H](CCC(=O)O)[C@H]1CC[C@H]2[C@@H]3C(=O)C[C@@H]4CC(=O)CC[C@]4(C)[C@H]3CC(=O)[C@]12C
inactive: Potency (PA-1) | Potency (SKOV3) | Potency (Tov-21-G) | Potency (Tov112D) | activity, negative = cell killing [1, 4] -0.788% | activity, negative = cell killing [1, 5] -14.6% | activity, negative = cell killing [1, 6] -2.78% | activity, negative = cell killing [1, 7] 3.71% | Potency (astro)

COc1c2occc2c(OC)c2c(=O)cc(C)oc12
inactive: Potency (PA-1) | Potency (SKOV3) | Potency (Tov-21-G) | Potency (Tov112D) | activity, negative = cell killing [1, 8] -11.9% | activity, negative = cell killing [1, 9] -15.3% | activity, negative = cell killing [1, 10] -6.87% | Potency (astro)

Cc1ccc(Nc2c(F)cccc2Cl)c(CC(=O)O)c1
inactive: Potency (PA-1) | Potency (SKOV3) | Potency (Tov-21-G) | Potency (Tov112D) | activity, negative = cell killing [1, 4] -6.28% | activity, negative = cell killing [1, 5] -3.08% | activity, negative = cell killing [1, 6] -32.8% | activity, negative = cell killing [1, 7] -3.92% | Potency (astro)

NC(CS)C(=O)O (stereo unspecified)
inactive: Potency (PA-1) | Potency (SKOV3) | Potency (Tov-21-G) | Potency (Tov112D) | activity, negative = cell killing [1, 4] -9.5% | activity, negative = cell killing [1, 5] -0.348% | activity, negative = cell killing [1, 6] -20.7% | activity, negative = cell killing [1, 7] -17% | Potency (astro)

CC[C@@H](CO)NCCN[C@@H](CC)CO
inactive: Potency (PA-1) | Potency (SKOV3) | Potency (Tov-21-G) | Potency (Tov112D) | activity, negative = cell killing [1, 8] 12.9% | activity, negative = cell killing [1, 9] 2% | activity, negative = cell killing [1, 10] -7.59% | activity, negative = cell killing [1, 11] -22% | Potency (astro)

OCc1ccccc1O
inactive: Potency (PA-1) | Potency (SKOV3) | Potency (Tov-21-G) | Potency (Tov112D) | activity, negative = cell killing [1, 4] -10.5% | activity, negative = cell killing [1, 5] -12.8% | activity, negative = cell killing [1, 6] -23.4% | activity, negative = cell killing [1, 7] -1.35% | Potency (astro)

Nc1ccc(/C=C/c2ccc(N)cc2S(=O)(=O)O)c(S(=O)(=O)O)c1
inactive: activity change, negative = cytotoxicity (PA-1) 4.94% [at 0.462 µM] | activity change, negative = cytotoxicity (SKOV3) -10.7% [at 0.462 µM] | activity change, negative = cytotoxicity (Tov-21-G) 0.128% [at 0.462 µM] | activity change, negative = cytotoxicity (Tov112D) 3.4% [at 0.462 µM] | activity, negative = cell killing [1, 4] -7.96% | activity, negative = cell killing [1, 5] -14.3% | activity, negative = cell killing [1, 6] -15.5% | activity, negative = cell killing [1, 7] -2.52% | Potency (astro)

CC(C)N=C(N)/N=C(\N)Nc1ccc(Cl)cc1
inactive: Potency (PA-1) | Potency (Tov-21-G) | Potency (Tov112D) | activity, negative = cell killing [1, 8] -3.45% | activity, negative = cell killing [1, 9] -11.2% | activity, negative = cell killing [1, 10] -20.6% | Potency (astro)
active: Potency (SKOV3) 28.2 µM

CC(C)(CO)[C@@H](O)C(=O)NCCCO
inactive: Potency (PA-1) | Potency (SKOV3) | Potency (Tov-21-G) | Potency (Tov112D) | activity, negative = cell killing [1, 4] -12% | activity, negative = cell killing [1, 5] -24.7% | activity, negative = cell killing [1, 7] -3.06% | Potency (astro)

CCN(CC)C(=O)N1CCN(C)CC1
inactive: Potency (PA-1) | Potency (SKOV3) | Potency (Tov-21-G) | Potency (Tov112D) | activity, negative = cell killing [1, 9] -9.76% | activity, negative = cell killing [1, 10] -28.5% | activity, negative = cell killing [1, 11] -8.09% | Potency (astro)

CCCCOc1ccc(OCCCN2CCOCC2)cc1
inactive: Potency (PA-1) | Potency (SKOV3) | Potency (Tov-21-G) | Potency (Tov112D) | activity, negative = cell killing [1, 8] -6.83% | Potency (astro)
active: Potency ([1]; tumour line A) 4.47 µM

CCN(CC)CCOC(=O)C(c1ccccc1)C1CCCCC1 (stereo unspecified)
inactive: Potency (PA-1) | Potency (SKOV3) | Potency (Tov-21-G) | Potency (Tov112D) | activity, negative = cell killing [1, 4] -15% | Potency (astro)
active: Potency ([1]; tumour line A) 20 µM

CN(C)CCCOc1nn(Cc2ccccc2)c2ccccc12
22.4 µM (active) and inactive: Potency (SKOV3)
active: Potency ([1]; tumour line A) 1.58 µM | Potency ([1]; tumour line D) 7.08 µM
31.6 µM (active) and inactive: Potency (PA-1) | Potency (Tov-21-G)
inactive: Potency (Tov112D) | activity, negative = cell killing [1, 8] -16.8% | Potency (astro)

CCCCCCc1ccc(O)cc1O
inactive: Potency (PA-1) | Potency (SKOV3) | Potency (Tov-21-G) | Potency (Tov112D) | activity, negative = cell killing [1, 4] -28.1% | activity, negative = cell killing [1, 7] -19.2% | max response [2] -4.98% and -0.286% | outcome [3]
active: Potency ([1]; tumour line A) 10 µM

CCCCCCCCCCCCCCCCOP(=O)([O-])OCC[N+](C)(C)C
inactive: Potency (PA-1) | Potency (SKOV3) | Potency (Tov112D) | activity, negative = cell killing [1, 4] -7.15% | activity, negative = cell killing [1, 5] -0.719% | activity, negative = cell killing [1, 7] -5.47% | Potency (astro)
active: Potency (Tov-21-G) 25.1 µM

C[C@@H]1C[C@H]2[C@@H]3C[C@H](F)C4=CC(=O)C(Cl)=C[C@]4(C)[C@@]3(F)[C@@H](O)C[C@]2(C)[C@@]1(O)C(=O)CO
inactive: Potency (PA-1) | Potency (SKOV3) | Potency (Tov-21-G) | Potency (Tov112D) | activity, negative = cell killing [1, 4] -15.9% | activity, negative = cell killing [1, 5] -23.3% | activity, negative = cell killing [1, 7] -24.8% | Potency (astro)

NC[C@H]1O[C@H](O[C@H]2[C@H](O[C@@H]3O[C@H](CO)[C@@H](O)[C@H]3O)C(O)[C@H](N)C[C@@H]2N)[C@H](N)[C@@H](O)[C@@H]1O (stereo partly specified)
inactive: activity change, negative = cytotoxicity (PA-1) 6.06% [at 11.6 µM] | activity change, negative = cytotoxicity (SKOV3) -1.1% [at 11.6 µM] | activity change, negative = cytotoxicity (Tov-21-G) 9.27% [at 11.6 µM] | activity change, negative = cytotoxicity (Tov112D) 13.5% [at 11.6 µM] | activity, negative = cell killing [1, 9] -5.37% | activity, negative = cell killing [1, 10] 0.454% | Potency (astro)

C#C[C@]1(OC(C)=O)CC[C@H]2[C@@H]3CCC4=C[C@@H](OC(C)=O)CC[C@@H]4[C@H]3CC[C@@]21C
active: Potency ([1]; tumour line A) 10 µM | Potency ([1]; tumour line D) 17.8 µM
inactive: Potency (PA-1) | Potency (SKOV3) | Potency (Tov-21-G) | Potency (Tov112D) | activity, negative = cell killing [1, 7] -26.2% | Potency (astro)

O=S1(=O)c2cccc3cccc(c23)N1CCCN1CCN(c2ccc(F)cc2)CC1
inactive: Potency (PA-1) | Potency (SKOV3) | Potency (Tov-21-G) | Potency (Tov112D) | activity, negative = cell killing [1, 4] -28.9% | Potency (astro)
active: Potency ([1]; tumour line A) 12.6 µM

CCN(CCCc1ccccc1)CCCc1ccccc1
active: Potency ([1]; tumour line A) 5.01 µM
inactive: Potency (PA-1) | Potency (SKOV3) | Potency (Tov-21-G) | Potency (Tov112D) | activity, negative = cell killing [1, 8] -18.9% | activity, negative = cell killing [1, 9] 2.05% | Potency (astro)

O=C(OCC(O)CO)c1ccccc1Nc1ccnc2cc(Cl)ccc12 (stereo unspecified)
inactive: Potency (PA-1) | Potency (SKOV3) | Potency (Tov-21-G) | Potency (Tov112D) | activity, negative = cell killing [1, 8] 1.49% | activity, negative = cell killing [1, 9] -17% | Potency (astro)

C[C@@H]1C[C@H]2[C@@H]3CCC4=CC(=O)C=C[C@]4(C)[C@@]3(F)[C@@H](O)C[C@]2(C)[C@H]1C(=O)CO
inactive: Potency (PA-1) | Potency (SKOV3) | Potency (Tov-21-G) | Potency (Tov112D) | activity, negative = cell killing [1, 4] -17.3% | activity, negative = cell killing [1, 5] -7.25% | activity, negative = cell killing [1, 7] 1.19% | Potency (astro)
